Calls of active or inactive are those of the source.

Experiment [1] can be described thus: E. coli DRC41 culture turbidity changes, primary screen, E. coli filamentation inducer project, strain DRC41, OD650, 48 h (AID 1152).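 Further: E. coli MC1000 strain DRC41 lacking acrAB efflux pump and sulA.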 The settings on record: E. coli DRC41 (acrAB sulA), higher = more signal, called active from +8 up or from −8 down.
Experiment [2] is described as follows: small-molecule binders of probe aLefty1, primary screen, biochemical, small-molecule microarray, 635/667 nm fluorescence (AID 1153).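 Further: score merges spot fluorescence with signal-to-noise ratio from the scanned slide images.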 The settings on record: higher = more signal.
Experiment [3] can be described thus: PSAC antagonists in infected red cells, primary screen, cell-based, P. falciparum Indochina, OD700, 1 h (AID 1154). The conditions noted are these: P. falciparum Indochina infected RBC osmotic lysis, higher = more signal, called active from +8 up or from −8 down.
The nature of experiment [4]: PSAC antagonists in infected red cells, primary screen, cell-based, P. falciparum Indochina, OD700, 2 h (AID 1155).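 Further: lysis reports solute entry through the parasite surface anion channel PSAC; channel blockers reduce lysis of infected cells.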 The conditions noted are these: P. falciparum Indochina infected erythrocytes, osmotic lysis OD700; higher = more signal, called active from +8 up or from −8 down.
A short description of experiment [5]: osmotic lysis modulators in infected erythrocytes, primary screen, PSAC antagonist project, cell-based, P. falciparum Indochina, OD700, 3 h (AID 1156). The settings on record: higher = more signal, called active from +8 up or from −8 down.
Experiment [6] can be described thus: PSAC antagonists in infected red cells, primary screen, cell-based, P. falciparum Indochina, OD700, 18 h (AID 1157). The conditions noted are these: P. falciparum Indochina infected erythrocytes, osmotic lysis OD700, 18 h; higher = more signal, called active from +8 up or from −8 down.
Experiment [7] can be described thus: modulators of S6 phosphorylation in cells, primary screen, cell-based, A549, cytoblot, luminescence, serum-stimulated (AID 1158).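 Further: serum-stimulated A549 lung adenocarcinoma cells; signal is phosphorylated S6 detected by cytoblot immunostaining with HRP secondary.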 The settings on record: A549 phospho-S6 cytoblot, 5 h, higher = more signal.
For experiment [8], the target named is NADPH oxidase 2 (Homo sapiens) (UniProt P04839). The experiment in a line: NOX2-dependent H2O2 signal modulators, primary screen, NOX inhibitor project, cell-based, HEK293-NOX2, PMA-stimulated, Amplex Red fluorescence (AID 1159). Further: test concentration not given here. The conditions noted are these: 45 min, higher = more signal, called active from +8 up or from −8 down.
Chain of NADPH oxidase 2 (Homo sapiens) (P04839 whole entry, looked up): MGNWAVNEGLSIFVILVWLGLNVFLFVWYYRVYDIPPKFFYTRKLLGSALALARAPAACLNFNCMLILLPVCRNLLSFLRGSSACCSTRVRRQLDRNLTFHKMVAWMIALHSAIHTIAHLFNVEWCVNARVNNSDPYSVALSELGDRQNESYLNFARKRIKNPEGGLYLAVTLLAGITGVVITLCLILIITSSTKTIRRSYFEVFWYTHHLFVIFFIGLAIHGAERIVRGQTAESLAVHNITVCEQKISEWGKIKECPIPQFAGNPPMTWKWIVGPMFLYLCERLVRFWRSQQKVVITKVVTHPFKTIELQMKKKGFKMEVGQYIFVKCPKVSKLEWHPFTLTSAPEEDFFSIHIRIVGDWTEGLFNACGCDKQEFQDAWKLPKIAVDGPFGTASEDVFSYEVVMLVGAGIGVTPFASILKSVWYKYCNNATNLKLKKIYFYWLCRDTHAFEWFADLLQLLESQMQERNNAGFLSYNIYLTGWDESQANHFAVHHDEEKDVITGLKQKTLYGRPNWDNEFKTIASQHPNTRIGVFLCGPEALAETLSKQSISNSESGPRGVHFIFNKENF
In experiment [9] the target is NADPH oxidase 4 (Homo sapiens) (UniProt Q9NPH5). The experiment in a line: NOX4-dependent H2O2 signal modulators, primary screen, NOX inhibitor project, cell-based, HEK293-NOX4, tetracycline-induced, Amplex Red fluorescence (AID 1160). The settings on record: 45 min, higher = more signal, called active from +8 up or from −8 down.
Chain of NADPH oxidase 4 (Homo sapiens) (Q9NPH5 whole entry, looked up): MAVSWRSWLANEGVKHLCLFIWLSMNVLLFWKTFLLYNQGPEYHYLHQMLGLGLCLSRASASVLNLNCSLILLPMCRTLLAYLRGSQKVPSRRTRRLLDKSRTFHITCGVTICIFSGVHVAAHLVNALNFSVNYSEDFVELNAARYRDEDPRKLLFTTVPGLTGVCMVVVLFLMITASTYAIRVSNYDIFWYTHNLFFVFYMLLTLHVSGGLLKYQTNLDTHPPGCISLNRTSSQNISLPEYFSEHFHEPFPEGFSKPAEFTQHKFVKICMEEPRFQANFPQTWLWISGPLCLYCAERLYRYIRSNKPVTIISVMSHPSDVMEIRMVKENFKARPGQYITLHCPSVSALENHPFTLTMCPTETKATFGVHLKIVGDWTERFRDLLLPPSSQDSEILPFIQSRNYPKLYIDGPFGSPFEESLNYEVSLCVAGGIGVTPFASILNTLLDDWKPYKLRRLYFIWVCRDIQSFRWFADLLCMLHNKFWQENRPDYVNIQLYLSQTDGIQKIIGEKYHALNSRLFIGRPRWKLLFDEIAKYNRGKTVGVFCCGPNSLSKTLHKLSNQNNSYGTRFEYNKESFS
Experiment [10] deals with NADPH oxidase 5 (Homo sapiens) (UniProt Q96PH1). The experiment is described as follows: NOX5-dependent H2O2 signal modulators, primary screen, NOX inhibitor project, cell-based, HEK293-NOX5, Amplex Red fluorescence (AID 1161). The settings on record: HEK293-NOX5, ionomycin, 45 min, higher = more signal.
Chain of NADPH oxidase 5 (Homo sapiens) (Q96PH1 whole entry, looked up): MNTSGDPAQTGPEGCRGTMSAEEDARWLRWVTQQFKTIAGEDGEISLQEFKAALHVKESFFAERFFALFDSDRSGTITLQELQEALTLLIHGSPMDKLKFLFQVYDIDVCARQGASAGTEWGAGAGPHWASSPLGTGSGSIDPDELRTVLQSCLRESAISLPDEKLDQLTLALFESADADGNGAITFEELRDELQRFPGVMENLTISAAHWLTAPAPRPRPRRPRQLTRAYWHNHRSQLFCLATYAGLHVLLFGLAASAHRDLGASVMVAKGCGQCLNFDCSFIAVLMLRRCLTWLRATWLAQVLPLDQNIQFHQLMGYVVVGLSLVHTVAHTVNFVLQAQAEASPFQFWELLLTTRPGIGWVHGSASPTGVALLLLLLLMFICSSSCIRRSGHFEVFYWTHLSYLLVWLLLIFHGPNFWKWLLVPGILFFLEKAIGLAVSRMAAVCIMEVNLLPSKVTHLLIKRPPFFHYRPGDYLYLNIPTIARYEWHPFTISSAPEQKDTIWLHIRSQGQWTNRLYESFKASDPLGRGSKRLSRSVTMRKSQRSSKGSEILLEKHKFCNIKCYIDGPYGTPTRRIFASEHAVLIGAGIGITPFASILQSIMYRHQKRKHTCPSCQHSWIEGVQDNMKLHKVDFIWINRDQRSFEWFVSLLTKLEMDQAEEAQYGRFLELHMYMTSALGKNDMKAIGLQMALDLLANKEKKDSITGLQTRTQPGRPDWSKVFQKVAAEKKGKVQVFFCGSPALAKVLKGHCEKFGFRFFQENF
Experiment [11] in a line: A549 cell viability effects, profiling panel, calcein-AM fluorescence, 48 h, basal (AID 1162). Further: test concentration not given here. The settings on record: higher = more signal.
Experiment [12] is described as follows: adipocyte viability effects, profiling panel, cell-based, 3T3-L1 adipocytes, calcein-AM fluorescence, 48 h, basal (AID 1163). Further: test concentration not given here. The settings on record: 3T3-L1 adipocytes viability, higher = more signal.
The nature of experiment [13]: HepG2 cell viability effects, profiling panel, calcein-AM fluorescence, 48 h, basal (AID 1164). Further: test concentration not given here. The settings on record: higher = more signal.
Experiment [14] in a line: MM1S cell viability effects, profiling panel, calcein-AM fluorescence, 48 h, basal (AID 1165).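 Further: viability of MM1S multiple myeloma cells under basal unstimulated conditions; test concentration not given here.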 The conditions noted are these: higher = more signal.
Experiment [15] can be described thus: basal RPMI8226 viability, no added stimulus, profiling panel, cell-based, calcein-AM fluorescence, 48 h, PK04 Diversity Set (AID 1166).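 Further: cells grown under basal conditions without added stimulus; test concentration not given here.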 The conditions noted are these: RPMI8226 myeloma viability, higher = more signal.
Experiment [16] can be described thus: basal HepG2 mitochondrial membrane potential changes, profiling panel, cell-based, JC-1 fluorescence, 24 h, 100 nL compound (AID 1167). Further: test concentration not given here. The conditions noted are these: higher = more signal.
The nature of experiment [17]: basal 3T3-L1 adipocyte mitochondrial potential changes, profiling panel, cell-based, JC-1 fluorescence, 3T3-L1 adipocytes, 24 h, 100 nL compound (AID 1168). Further: test concentration not given here. The conditions noted are these: JC-1 mitochondrial fluorescence, higher = more signal, called active from +8 up or from −8 down.
Experiment [18] in a line: basal RPMI8226 mitochondrial membrane potential changes, profiling panel, cell-based, JC-1 fluorescence, 24 h, 100 nL compound (AID 1169). Further: test concentration not given here. The conditions noted are these: RPMI8226 myeloma, JC-1 mitochondrial potential fluorescence, higher = more signal.
The nature of experiment [19]: basal MM1S mitochondrial membrane potential changes, profiling panel, cell-based, JC-1 fluorescence, 24 h, 100 nL compound (AID 1170). Further: test concentration not given here. The conditions noted are these: higher = more signal.
The nature of experiment [20]: A549 lung cancer cell viability effects, profiling panel, resazurin fluorescence, 24 h, PK04 Diversity Set (AID 1171). Further: test concentration not given here. The settings on record: higher = more signal, called active from +8 up or from −8 down. Background: Alamar Blue is a resazurin reagent that responds to reducing activity.

Regarding `CC(C)(C)OC(=O)CC[C@]1(C(=O)NCC(O)CO)COC(c2ccc(OCCCO)cc2)=N1` (stereo not given in full), the z-score in [1] is -0.0886 (inactive); in experiment [3], 5.77 (inactive); in experiment [4], 0.645 (inactive); in experiment [5], 0.639 (inactive); in [6] it was 0.619 (inactive); in [7] it was 0.0272. For the same molecule, the z-score in experiment [8] was -2.16 (inactive); in [9], -0.351 (inactive); in experiment [10], -0.519; in experiment [11] it was 0.208; in experiment [12], -0.388; in experiment [13], -0.665. In addition, the z-score in experiment [14] is -1.01; in experiment [15], 0.418; in [16], -0.76; in experiment [17] it was 0.176 (inactive); in [18] it was 0.527; in [19], -0.23. The z-score in experiment [20] is 0.706 (inactive). This molecule displayed a composite z-score in experiment [2] of 0.149.
For the molecule `C=C(COC)/C(=C/C[C@@H](OC(C)=O)c1ccc(OCCO)cc1)c1cc(C(=O)OC)ccc1OC`, the z-score in [1] is 0.0977 (inactive); in [3] it was 11.2 (active); in experiment [4], 1.87 (inactive); in [5], 0.681 (inactive); in [6], 0.601 (inactive); in [7], -0.0505. In addition, the z-score in experiment [8] is -0.0514 (inactive); in experiment [9], -0.355 (inactive); in experiment [10], -1.57; in experiment [11] it was -0.534; in experiment [12] it was -0.0502; in experiment [13], -0.0182. The z-score in experiment [14] was -1.25; in experiment [15], -0.648; in experiment [16] it was 0.592; in [17], -0.512 (inactive); in experiment [18], -0.729; in experiment [19], -0.723. The z-score in experiment [20] is 0.916 (inactive). In experiment [2], this molecule registered a composite z-score of 0.139.
As to `CCCCCC1=C2CNC(CCC)(C(=O)OC)C=C2C(C)C1=O` (stereo not given), the z-score was -1.11 (inactive) in experiment [1]; 2.2 (inactive) in [3]; 0.0123 (inactive) in experiment [4]; 0.807 (inactive) in [5]; 0.493 (inactive) in experiment [6]; -0.39 in experiment [7]. Further, the z-score was 0.0917 (inactive) in experiment [8]; -1.52 (inactive) in experiment [9]; -3.63 in experiment [10]; -1.22 in experiment [11]; -0.388 in experiment [12]; 0.62 in experiment [13]. Also, the z-score in [14] was 0.0829; in [15], -0.282; in experiment [16], -0.24; in [17], -0.283 (inactive); in [18] it was -0.18; in experiment [19], -1.13. For the same molecule, the z-score in experiment [20] was -0.606 (inactive). In experiment [2], the composite z-score was 0.358.
Regarding `COCC(=C=CC[C@@H](O)c1ccccc1OCCO)C[C@@H](O)c1cc(Cl)cc(Cl)c1O`, the z-score is -0.397 (inactive) in experiment [1]; 20.5 (active) in [3]; 4.9 (inactive) in [4]; 0.392 (inactive) in experiment [5]; 0.945 (inactive) in experiment [6]; 0.35 in experiment [7]. Besides, the z-score in [8] was -0.19 (inactive); in experiment [9], -0.894 (inactive); in experiment [10], -2.07; in [11], 0.14; in experiment [12], -0.407; in [13] it was 0.0467. For the same molecule, the z-score in experiment [14] was -3.32; in experiment [15] it was -3.44; in experiment [16] it was -2.21; in experiment [17], -1.69 (inactive); in [18], -0.881; in experiment [19], -1.15. The z-score in [20] is -0.106 (inactive). The same molecule came in with a composite z-score in experiment [2] of 0.086.
With `O=C(NCC(F)(F)F)[C@@H]1c2ccccc2C(=O)N(C2CCCCC2)[C@H]1c1ccc(CO)cc1`, the z-score is -0.36 (inactive) in experiment [1]; 0.732 (inactive) in experiment [3]; -0.243 (inactive) in [4]; 0.0266 (inactive) in experiment [5]; 0.18 (inactive) in experiment [6]; -0.216 in experiment [7]. Also, the z-score was 0.292 (inactive) in experiment [8]; -0.755 (inactive) in [9]; 0.211 in experiment [10]; 0.216 in [11]; 0.48 in experiment [12]; 0.354 in experiment [13]. The z-score in [14] is -0.515; in [15], 0.597; in experiment [16], 0.912; in experiment [17] it was -1.29 (inactive); in experiment [18] it was 0.329; in [19], 1.67. Moreover, in experiment [20], the z-score was 1.21 (inactive). In experiment [2], this molecule had a composite z-score of -0.146.
Take `[N-]=[N+]=NCc1ccccc1C[C@]1(C(=O)N2CCOCC2)N=C(c2ccc(OCCCO)cc2)O[C@H]1c1ccccc1N=[N+]=[N-]`: the z-score is 0.97 (inactive) in [1]; 30 (active) in experiment [3]; 25.3 (active) in experiment [4]; 2.34 (inactive) in experiment [5]; 1.92 (inactive) in experiment [6]; 1.73 in experiment [7]. For the same molecule, the z-score in [8] was -6.05 (inactive); in experiment [9], -2.96 (inactive); in experiment [10] it was -2.7; in experiment [11] it was -1.37; in experiment [12] it was 1.97; in [13], -0.956. Also, the z-score in experiment [14] is -1.28; in [15], -3.42; in experiment [16], 0.665; in experiment [17], -0.817 (inactive); in experiment [18], -1.1; in [19], -1.47. Besides, the z-score in [20] was -0.678 (inactive). Also, the composite z-score in experiment [2] came out at 0.043.
Take `C=C/C=C/[C@H]1C(=C)CN([C@@H](Cc2ccccc2)C(=O)OC)[C@@H]1[C@H](O)Cc1ccccc1`: the z-score in experiment [1] is 0.297 (inactive); in experiment [3] it was 1.09 (inactive); in [4], 0.804 (inactive); in [5], -0.207 (inactive); in experiment [6], 0.257 (inactive); in [7] it was -0.344. For the same molecule, the z-score in [8] was -0.66 (inactive); in experiment [9] it was -0.432 (inactive); in [10], -0.723; in experiment [11] it was -0.0859; in [12], -0.178; in [13], -0.0232. The z-score in experiment [14] was -2.2; in experiment [15], -1.52; in [16] it was -1.06; in [17] it was -0.882 (inactive); in experiment [18], -0.317; in experiment [19] it was 0.165. Further, the z-score in experiment [20] is -0.138 (inactive). This molecule registered a composite z-score in [2] of -0.239.
Consider `COc1cc2c(cc1OC)CN(C(=O)[C@@H]1[C@H]3C(=O)O[C@H](c4ccccc4)[C@H](c4ccccc4)N3[C@H](c3ccc(O)cc3)[C@@]13C(=O)Nc1ccc(C#CC4(O)CCCCCC4)cc13)CC2`, for which the z-score in [1] was 0.384 (inactive); in experiment [3], 0.794 (inactive); in experiment [4], 0.657 (inactive); in experiment [5], 0.87 (inactive); in [6] it was 0.442 (inactive); in experiment [7] it was 0.137. Further, the z-score is 1.65 (inactive) in [8]; 0.744 (inactive) in experiment [9]; 0.479 in [10]; 0.192 in experiment [11]; 0.284 in [12]; 1.37 in [13]. Moreover, the z-score in [14] is 0.132; in [15], -0.0905; in experiment [16] it was -0.769; in experiment [17], -0.771 (inactive); in experiment [18] it was -0.767; in experiment [19], -0.401. In [20], the z-score is 1.05 (inactive). Further, the composite z-score in experiment [2] is -0.771.

Values taken from PubChem BioAssay.
